The values that follow come from the OligoGym collection.
Further: reference of the scale not given here.

One assay has as its target TTLL4. The experiment in a line: pooled miR-30 sensor sort-seq; sequence = guide strand. The settings on record: shRNA.
The sequence TTCTTCTGTATCTTCAGTCTCA yielded a sensor-assay potency score (higher = more potent) of 0.119.

The sequence TAGTTTTGACAACAACATCCTT registered a sensor-assay potency score (higher = more potent) of -0.466.

Take TCGCACATACATCTTGAGCAGG: the sensor-assay potency score (higher = more potent) is -1.1.

Sequence TTTTTATTGACACTGTAGTTGG had a sensor-assay potency score (higher = more potent) of -0.76.

The sequence TTGATCACAGGTAACGTCTGGG displayed a sensor-assay potency score (higher = more potent) of 0.356.

As to TGTATCTTCAGTCTCAGCCTGA, the sensor-assay potency score (higher = more potent) was determined as 0.277.

TTGAGTATCACGTCATCCTTTG had a sensor-assay potency score (higher = more potent) of -0.629.

Regarding AGTTTTGACAACAACATCCTTT, the sensor-assay potency score (higher = more potent) is -0.763.

TTGCTAGTCTCTGATTTGCTGA displayed a sensor-assay potency score (higher = more potent) of -0.807.

In turn, TTTATTGACACTGTAGTTGGTC showed a sensor-assay potency score (higher = more potent) of 0.947.

Sequence TTTGACAACAACATCCTTTATC gave a sensor-assay potency score (higher = more potent) of -1.2.

For TTAGCTTCTGATGCTCTCGAAT, the sensor-assay potency score (higher = more potent) was -0.842.

A further assay addresses TTYH3. The assay is described as above. The settings on record: shRNA.
For the sequence AAGCTCAGCCACGACATCCTGC, the sensor-assay potency score (higher = more potent) was -0.514.

TTGCACGTAGTCCAGATGCAGG registered a sensor-assay potency score (higher = more potent) of -1.46.

Sequence TAGCAGAAGCCGGTCAGCGCTT displayed a sensor-assay potency score (higher = more potent) of -0.823.

TTCAGCACCTCCTGGACGCGGA came in with a sensor-assay potency score (higher = more potent) of -0.58.

TAGAATCCCACTGCGATGCCGG: the sensor-assay potency score (higher = more potent) was -0.487.

As to TAGTCGGTGTCCTCGGGCCGGA, the sensor-assay potency score (higher = more potent) was -1.53.

In the case of TAGCCCAGCCACCTGTACCAGT, the sensor-assay potency score (higher = more potent) is -1.16.

Turning to TTGGCTCTCATGCTGGAGGTGT, the sensor-assay potency score (higher = more potent) was -0.0842.

Regarding TTGCCGTAGAATCCCACTGCGA, the sensor-assay potency score (higher = more potent) was -1.44.

As for ATGATGACACACCAGGCCGTGC, the sensor-assay potency score (higher = more potent) is -1.46.

In turn, TTTTGCTGCCAGGTGTGCGGGA had a sensor-assay potency score (higher = more potent) of -0.687.

TATTTGGCTCTCATGCTGGAGG showed a sensor-assay potency score (higher = more potent) of -0.854.

The next assay concerns the target TUBA8. Described as above. The settings on record: shRNA.
For TGATCTTGCTAGCTTGAGCATC, the sensor-assay potency score (higher = more potent) was -1.14.

Take TCGAACTTGTGGTCGAGGCGGG: the sensor-assay potency score (higher = more potent) is -0.697.

As for AATAGCGACATTCACATCCTTG, the sensor-assay potency score (higher = more potent) was -0.744.

Consider TACATGAGGTCGAACTTGTGGT, for which the sensor-assay potency score (higher = more potent) was -0.814.

Turning to TTTCTTCTTCAAACGAATCAGT, the sensor-assay potency score (higher = more potent) was -0.469.

The sequence TCGCACTTCACCATCTGGCTGT displayed a sensor-assay potency score (higher = more potent) of -0.0578.

Turning to TTGAGGTTGGTATAGGTAGGGC, the sensor-assay potency score (higher = more potent) was -0.964.

The sequence ATTGAGGACACAATCTGACTGA yielded a sensor-assay potency score (higher = more potent) of 0.101.

In turn, TTTCTTGCCATAATCCAGGGAG registered a sensor-assay potency score (higher = more potent) of -0.376.

Regarding TTGAGGACACAATCTGACTGAT, the sensor-assay potency score (higher = more potent) was -0.409.

TTGATCTTGCTAGCTTGAGCAT returned a sensor-assay potency score (higher = more potent) of -0.893.

As for TCATCATCGTTGATCTTGCTAG, the sensor-assay potency score (higher = more potent) was -0.473.

Another assay deals with TUBAL3. Described as above. The settings on record: shRNA.
On to TAGTGTGGAACCTAGAGTCTTG, for which the sensor-assay potency score (higher = more potent) is -0.173.

In turn, TTCAATTAGGTCTACATTCAAG displayed a sensor-assay potency score (higher = more potent) of -1.3.

With TAAGGTACCAGGTTGGTCTGGA, the sensor-assay potency score (higher = more potent) was determined as 0.512.
